CSC inhib = cancer stem cell viability inhibitors, primary screen, luminescence | cancer stem cell-like cells viability | inhibition, % at 7.5 µM | 300,000 compounds, 1.1% hits | AID 2717, 2010; in the data active = inhibition above about 75%; tested in HMLE shEcad cells
Calb FLC = C. albicans growth inhibition with fluconazole, primary screen, CaCi-2 strain, Alamar Blue fluorescence; C. albicans CaCi-2 (fluconazole-resistant clinical isolate) + fluconazole, 48 h; growth inhibition, % (no concentration beside the values); 300,000 compounds, 0.57% hits;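 active = growth inhibition above about 58% in most replicates, limit read from the data, passing the limit was not always enough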;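 also: all wells also contain fluconazole at 8 µg/ml as a sub-toxic cotreatment; 0% = median of DMSO wells and 100% = median of geldanamycin control wells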
Beta cell apopt = inhibitors of cytokine-induced beta cell apoptosis, primary screen, luminescence; protection from apoptosis, % (no concentration beside the values); 300,000 compounds, 0.8% hits; INS-1E cytokine-induced death, ATP luminescence, 48 h; percent of positive-control rescue, neutral wells zero; AID 435005, 2010;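 active = Every replicate reaches about 75%, or at least half do and their mean reaches it too, limit read from the data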;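 also: 0% = cytokine-treated negative control wells and 100% = positive control rescue; higher means more ATP so stronger rescue from cytokine killing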
Mdm2 MdmX PPI = inhibitors of human Mdm2-MdmX association, primary screen, cell-based, luminescence, split luciferase, SaOS-2, uHTS; 330,000 compounds, 3% hits; inhibition, % at 8 µM; SaOS-2 split-luciferase Mdm2/MdmX complementation; AID 485346, 2010; Protein Mdm4 (Homo sapiens) + E3 ubiquitin-protein ligase Mdm2 (Homo sapiens), …;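 active = inhibition of at least 50% at 8 µM in the primary screen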
MPTP inh = mitochondrial permeability transition pore inhibitors, primary screen, biochemical, isolated mouse mitochondria, absorbance | Ca2+ swelling absorbance, 30 min | 360,000 compounds, 1.4% hits | inhibition, % at 10 µM;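 active = inhibition of 50% or more, scaled per plate between neutral and stimulator controls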;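 also: 0% = DMSO wells given calcium and 100% = 1 mM EGTA wells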
Mdm2-MdmX conf = Mdm2-MdmX complex disruptors, retested hits, confirmation, luminescence, single concentration; shares compounds with Mdm2 MdmX PPI; Mdm2-MdmX binding, luminescent assay; 10,000 compounds, 55% hits; inhibition, % at 8 µM; in the data active = inhibition above about 40%
Full FLuc ctr = full-length luciferase signal inhibition, confirmation, counter-screen for Mdm2/MdmX interaction inhibitor project, cell-based, single concentration, SaOS-2; shares compounds with Mdm2 MdmX PPI; SaOS-2 full-length luciferase counterscreen, luminescence; inhibition, % at 8 µM; 6,200 compounds, 77% hits; AID 504607, 2011;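 active = mean inhibition at 8 µM reaching about 37%, which flags the compound as non-specific, limit read from the data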;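 also: p53-null SaOS-2 cells with luciferase driven by a doxycycline-inducible promoter; compound on cells about two nights before reading with doxycycline added after day one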
* marks the source's active call; other numbers are inactive results; ? = inconclusive; . = no result given. Sampled rows, rich in hits. Any-hit rate of the full collection: about 4.8%.

SMILES	CSC inhib	Calb FLC	Beta cell apopt	Mdm2 MdmX PPI	MPTP inh	Mdm2-MdmX conf	Full FLuc ctr
CCOC(=O)c1c(NC(=O)c2ccc(S(=O)(=O)N3CCOCC3)cc2)sc2c1CC(C)(C)NC2(C)C	12.0	-7.2	-1.1	55.4*	0.6	34.4	.
CCCC(=O)NC(c1ccccc1)c1ccc2cccnc2c1O (stereo not drawn)	107.9*	86.3*	99.0*	79.4*	-0.1	89.0*	49.0*
O=C1N(c2ccccc2C(F)(F)F)OC1(Cc1ccccc1)c1ccccc1 (stereo not drawn)	56.5	.	-10.1	91.6*	1.6	66.8*	52.0*
CCc1ccc2nc(N(CCCN(C)C)C(=O)c3ccc(S(=O)(=O)N4CCc5ccccc5C4)cc3)sc2c1	-1.1	-0.5	29.8	98.5*	1.6	5.0	.
Cc1ccc(Cl)cc1N1CCN(C(=O)c2noc(C)c2[N+](=O)[O-])CC1	.	9.9	.	75.1*	-0.9	75.7*	59.5*
CC(C)C[C@H](NC(=O)c1[nH]cnc1C(=O)N[C@@H](C)c1ccccc1)C(=O)OCc1ccccc1	0.3	10.9	-0.5	51.1*	-0.1	21.4	.
Oc1ccccc1C=NNC(=S)NC1CC2C=CC1C2 (stereo not drawn)	.	.	.	.	27.0	.	.
Cc1ccc(Sc2nnc(Cc3ccccc3)c3ccccc23)cc1	31.5	-6.7	-5.8	53.3*	1.5	24.5	.
O=C(Cc1ccc(Br)cc1)NCc1ccccc1	59.8	-0.8	21.6	64.0*	-1.4	51.8*	57.1*
CCCCCn1c(N)c(-c2nc3ccccc3o2)c2c([N+](=O)[O-])nn(C)c(=O)c21	-18.1	-48.8	-8.9	.	1.5	.	.
O=C(Nc1nnc(-c2ccc3c(c2)CCCC3)o1)c1ccccc1Cl	35.0	28.8	.	23.6	-2.7	.	.
COc1ccc(-c2n[nH]c(C)c2-c2cnn(-c3ccccc3)c2)c(O)c1C	66.3	22.2	3.0	19.6	13.5	.	.
CCn1c(SCC(=O)Nc2cc(C)on2)nc2c([nH]c3ccccc32)c1=O	-8.0	4.3	26.2	64.8*	1.4	25.7	.
CCc1ccccc1OCC(=O)Nc1nc(-c2cccnc2)cs1	39.6	2.4	1.6	66.9*	-3.5	68.7*	35.6
COc1ccc(Cl)cc1/C=C/c1ccc2cccc(O)c2n1	57.6	10.7	23.6	50.2*	1.6	0.7	.
Cc1cc(NC(=O)CSc2nc3cc(Cl)ccc3s2)no1	-7.3	-3.5	-4.2	8.8	-3.7	.	.
COc1ccc(NC(=O)/C(C#N)=C\C=C\c2ccco2)cc1	?	-10.7	-1.2	50.6*	-0.4	53.4*	58.1*
CCN(CC)C1Oc2cc3c(cc2C(c2cc(OC)c(OC)c(OC)c2)C1C)OCO3 (stereo not drawn)	.	.	.	.	3.8	.	.
CCOC(=O)c1c(CSc2ccc(CC)cc2)oc2ccc(O)c(CN(C)C)c12	81.5*	11.1	4.0	86.0*	6.9	44.1*	62.8*
COCCCn1cc(CN2CC(N3CCSCC3)CS2(=O)=O)nn1 (stereo not drawn)	.	.	.	.	-0.8	.	.
Cc1cc(C)nc(SCC(=O)N/N=C/c2cccnc2)n1	-4.8	-20.4	-3.0	21.9	-1.3	.	.
COc1ccc2c(c1)-c1c(ssc1=S)C(C)(C)N2	8.8	41.4	-14.4	92.0*	2.0	87.2*	55.0*
O=C(Nc1ccccc1SCC1CSc2nc3ccccc3c(=O)n21)c1ccccc1 (stereo not drawn)	-2.9	-0.8	4.2	15.0	-1.3	.	.
CCCCC[C@@H](C)N1C[C@H](COCc2ccccc2)Oc2cc(N3CC[C@H](O)C3)ccc2S1(=O)=O	.	.	.	.	1.6	.	.
Nc1ncn(C2O[C@H](CO)[C@@H](O)[C@H]2O)c(=O)n1 (stereo partly drawn)	53.5	.	4.6	53.6*	.	64.5*	56.8*
SMILES	CSC inhib	Calb FLC	Beta cell apopt	Mdm2 MdmX PPI	MPTP inh	Mdm2-MdmX conf	Full FLuc ctr
Cc1cccc(-c2nnc(SCC#N)n2-c2cccc(Cl)c2)c1	-16.1	10.3	4.1	8.5	-0.4	.	.
COc1ccc(NC(=O)C(OC(=O)c2cnccn2)c2ccccc2)cc1Cl (stereo not drawn)	.	-6.9	6.5	7.6	1.2	.	.
COc1ccc2c(-c3cnc(N4CCOCC4)nc3)c(-c3ccc(S(C)(=O)=O)cc3)sc2c1	39.1	.	-12.7	68.4*	0.0	-2.4	.
COc1ccc(N2CCN(C(=O)COC(=O)c3cnccn3)CC2)cc1	.	4.3	3.5	25.2	-0.3	.	.
Cc1ccc(C)c(OCc2cc(C(=O)NC3CCN(Cc4ccccc4)CC3)no2)c1	12.3	6.9	14.3	53.4*	3.7	15.7	.
COc1ccc(-c2cc(=O)oc3cc(OC(=O)C4CCCCC4)c(Cl)cc23)cc1	0.2	61.8	-9.8	75.1*	7.3	83.5*	52.4*
Cc1cc(C)c2nc(Cl)c(CN(Cc3ccco3)C(=O)Nc3ccccc3C)cc2c1	52.7	2.3	11.2	63.1*	0.3	53.0*	98.3*
COc1ccc(-c2cn(-c3ccccc3)c(=S)[nH]2)cc1OC	-7.0	5.1	-5.0	94.4*	-1.0	-45.4	.
CN(C)S(=O)(=O)c1ccc(NC(=O)CSc2ncnc3ccccc23)cc1	0.2	-2.0	-3.5	31.1	1.2	.	.
Cc1cccc([C@@H]2[C@@H]3C(=O)N(Cc4ccccc4)C(=O)[C@@H]3[C@]3(C)C(=O)N(c4ccc(C(F)(F)F)cc4)C(=O)N23)c1	8.2	28.0	8.7	83.8*	2.8	74.5*	33.2
CCOC(=O)c1ccc(NC(=O)CSc2nc(N3CCOCC3)nc(N3CCOCC3)n2)cc1	0.9	14.4	-2.9	74.1*	-0.4	25.1	.
CC(=O)N1CCc2c(sc(NC(=O)c3ccc([N+](=O)[O-])o3)c2C#N)C1	.	11.1	.	.	2.8	.	.
O=C(COc1ccccc1C(=O)NCC1CCCO1)Nc1ccc(Br)cc1 (stereo not drawn)	-10.2	0.5	0.0	12.5	5.1	.	.
CC(=O)Nc1ccc(NC(=O)C(C)Oc2ccc(C)nc2[N+](=O)[O-])cc1 (stereo not drawn)	.	.	-7.3	-7.0	-1.1	.	.
CN(C)c1ccc(-c2ccnc3c2CC(C)(C(=O)NCC2CCOCC2)O3)cc1 (stereo not drawn)	.	.	.	.	0.5	.	.
NC(=O)C1CCCN(C(=O)c2[nH]c(C(F)(F)F)nc2-c2ccccc2)C1 (stereo not drawn)	.	.	.	.	-2.4	.	.
CCCCc1c(-c2ccccc2Br)ncn1CCc1ccccc1OC	.	.	.	.	26.7	.	.
O=C1CC(/C=C/c2ccccn2)=Nc2ccccc2N1	4.6	10.7	-13.1	19.9	0.1	.	.
COc1ccccc1-c1cnc(C(O)c2ccc(C(C)(C)C)cc2)[nH]1 (stereo not drawn)	.	.	.	.	3.4	.	.
Cc1cc(NC(=O)COC(=O)c2c(Cl)cccc2Cl)no1	.	.	-3.9	88.1*	-0.1	58.6*	53.8*

Screening data from PubChem BioAssay.
